Pf gamet viab: P. falciparum stage V gametocyte viability inhibition; P. falciparum stage V gametocytes, ATP luminescence, 24 h; inhibition, % at 10.9 µM; 150,000 compounds, 0.065% hits;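 active = inhibition above the mean plus 3 SD of compounds within the control limits, set per campaign, cut at about 38% in these data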;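 also: 0% = DMSO wells and 100% = medium only without gametocytes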
Mcl1-Noxa inh: Mcl-1/Noxa interaction inhibition | TR-FRET Mcl-1/Noxa peptide binding, 2 h | inhibition, % at 21.7 µM | 220,000 compounds, 1.5% hits | AID 1022;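 active = compounds that cut the protein-peptide binding signal by more than 50% relative to plate controls in a single-dose test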;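 also: His-tagged Mcl-1 with rhodamine Noxa BH3 peptide and terbium anti-His antibody; 0% = Mcl-1 plus Noxa peptide wells and 100% = peptide-only wells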
Target sequence (Q07820 whole entry, looked up): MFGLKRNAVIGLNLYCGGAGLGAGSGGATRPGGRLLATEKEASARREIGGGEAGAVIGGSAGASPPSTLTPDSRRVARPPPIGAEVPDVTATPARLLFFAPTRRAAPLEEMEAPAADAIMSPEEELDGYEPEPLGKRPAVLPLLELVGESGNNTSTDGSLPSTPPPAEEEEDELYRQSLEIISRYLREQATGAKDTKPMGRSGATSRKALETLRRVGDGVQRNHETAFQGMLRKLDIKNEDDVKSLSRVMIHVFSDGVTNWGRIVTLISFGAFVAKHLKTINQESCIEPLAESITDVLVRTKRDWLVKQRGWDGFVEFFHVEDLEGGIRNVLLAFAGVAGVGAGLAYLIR
Mcl1-Bid inh: disrupts binding of human Mcl-1 to Bid peptide; 220,000 compounds, 0.97% hits; inhibition, % at 21.7 µM; TR-FRET Mcl-1/Bid-Dy647 peptide binding, 1536-well; Q07820;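 active = compounds that cut the binding signal by more than half at the single screening dose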;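 also: His-tagged Mcl-1 with europium anti-His antibody binding Bid BH3 peptide; 0% = Mcl-1 plus peptide wells and 100% = peptide-only wells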
Bim-Mcl-1: disrupts Bim peptide binding to human Mcl-1 | inhibition, % at 10 µM | 190,000 compounds, 0.1% hits | AID 1009 | Bead-based flow cytometry, Bim peptide-Mcl-1 binding | Q07820; in the data active = inhibition above about 40%;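 also: 0% = no compound tracer wells and 100% = peptide blocker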
14-3-3 Bad inh: disrupts binding of bovine 14-3-3 zeta to phospho-Bad peptide. P63103. TR-FRET 14-3-3zeta/Dy647-pBad peptide displacement, 1 h. inhibition, % at 21.7 µM. 220,000 compounds, 0.71% hits. AID 781;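 active = inhibition above about 70%, limit read from the data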;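 also: 0% = full 14-3-3 plus peptide FRET controls and 100% = background without 14-3-3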
Target sequence (P63103 whole entry, looked up): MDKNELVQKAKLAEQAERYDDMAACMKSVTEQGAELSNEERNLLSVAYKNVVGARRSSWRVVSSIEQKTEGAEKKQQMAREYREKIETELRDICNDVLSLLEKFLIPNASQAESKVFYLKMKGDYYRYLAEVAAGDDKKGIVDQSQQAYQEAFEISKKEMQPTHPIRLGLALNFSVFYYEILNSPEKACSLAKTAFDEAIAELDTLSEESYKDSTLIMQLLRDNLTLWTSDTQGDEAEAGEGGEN
eIF4E 4G PPI: inhibitors of eIF4E and eIF4G interaction in translation initiation | TR-FRET eIF4E-eIF4GI(517-606) binding, 2 h | 220,000 compounds, 0.37% hits | P63073+Q04637 | inhibition, % at 21.7 µM;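 active = inhibition above about 30%, limit read from the data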;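 also: 0% = full FRET control wells and 100% = background wells lacking eIF4GI fragment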
Numbers without * were called inactive; x = no result given; [ ] = another dose, or the depositor's remark. Rows were chosen to be rich in hits. Some 2.7% of all compounds tested hit in one or more screens of this group.

SMILES	Pf gamet viab	Mcl1-Noxa inh	Mcl1-Bid inh	Bim-Mcl-1	14-3-3 Bad inh	eIF4E 4G PPI
CC(C)c1ccccc1NC(=O)COc1ccc(C(=O)NCCc2ccccc2)cc1	x	12.8	-14.8	0.0	6.2	-0.8
COC(=O)C1=C(SC)N(c2ccccc2)C(c2ccccc2)CC1=O (configuration not stated)	4.4	29.1	13.3	-5.0	10.7	-16.0
CC1(C)CC(=O)C(/C=N/n2c(C(F)(F)F)nc3ccccc3c2=O)=C(O)C1	8.8	20.7	22.0	1.0	15.2	6.7
CS(=O)(=O)N(CC(=O)Nc1ccc(F)cc1F)C1CCCCC1	-28.5	x	x	x	x	x
C=CCn1cc(/C=N/NC(=O)COc2cccc3cccnc23)c2ccccc21	x	66.3*	89.0*	0.0	61.9	12.6
O=C(CCNS(=O)(=O)c1cccs1)N1CCCCCC1	-20.7	-13.1	-9.4	0.0	6.3	38.0*
COc1cc(S(=O)(=O)NCCCN2CCOCC2)ccc1-n1cnnn1	9.5	34.2	25.2	0.0	70.2*	2.3
C=CCC1(CC=C)CCCN1Cc1nc(COc2ccccc2)no1	7.1	15.3	-52.6	x	4.1	-4.9
O=[N+]([O-])c1ccccc1/C=C/C=N/n1c(-c2ccc(Cl)cc2)n[nH]c1=S	-29.6	14.6	7.7	-5.0	79.0*	-34.6
O=C(O)/C(=C\c1ccccc1Cl)c1ccc(S(=O)(=O)N2CCCCC2)s1	-3.5	61.9*	35.6	0.0	5.7	10.3
O=C1N/C(=N/O)S/C1=C\c1ccccc1-n1cccn1	-25.7	18.2	-22.9	-1.0	-7.0	-0.9
Cc1cc(C)c(OCC(O)CN2CCN(c3ccccn3)CC2)c(C)c1 (configuration not stated)	10.1	39.6	2.2	-1.0	11.1	-7.1
Cc1ccc2nc(NC3=NC(CC(=O)O)C(=O)N3)nc(C)c2c1 (configuration not stated)	-1.8	1.7	-17.5	-2.0	1.3	-0.2
COC/C=C/C1=CC2=CC(=O)C(C)(OC(=O)C3CCCC3)C(=O)C2=CO1 (configuration not stated)	x	49.5	-48.5	x	0.8	8.0
CC(=O)Nc1ccc(C2=NNC(=Nc3cccc(S(=O)(=O)N(C)C)c3)SC2)cc1	x	96.5*	-18.4	0.0	-0.1	0.4
CN1CCN(CCC(=O)N2c3ccccc3Sc3ccc(C(F)(F)F)cc32)CC1	x	18.9	14.9	5.0	80.2*	-2.6
CC(C(Sc1ccccc1N)c1ccccc1)[N+](=O)[O-] (configuration not stated)	6.5	-8.2	-9.4	x	-1.8	-5.1
O=C1NN(c2ccc(Cl)c(Cl)c2)C(=O)/C1=C/c1cccc(OC(=O)c2cccs2)c1	x	96.3*	90.0*	-1.0	54.0	-5.1
CN(C(=O)/C=C/c1ccccc1)C1CCCCC1	-15.9	x	x	x	x	x
O=C(Nc1cccc(S(=O)(=O)NC2=NCCCCC2)c1)c1cccnc1Cl	7.9	-20.0	-60.6	x	4.0	-2.6
Cc1ccc(CNC(=O)CCS(=O)(=O)c2ccc(Br)cc2)cc1	10.9	5.2	-90.4	-1.0	95.5*	3.5
O=C(Nc1nc(-c2ccccc2)cs1)c1cccc([N+](=O)[O-])c1	10.1	16.9	3.8	-3.0	-5.0	3.0
CSc1nc2nc(-c3ccccc3)cc(=O)n2[nH]1	x	-8.8	-4.0	5.0	78.8*	-7.7
O=C1CCCC2(O)C1C(c1cccc(Br)c1)NC(=O)N2Cc1ccccc1 (configuration not stated)	13.8	-1.9	-34.5	41.0*	6.7	-1.1
COCCn1c(SCc2nc3sc(C(=O)OC)c(C)c3c(=O)[nH]2)nc2ccccc21	x	22.9	38.9	0.0	29.9	-14.2
SMILES	Pf gamet viab	Mcl1-Noxa inh	Mcl1-Bid inh	Bim-Mcl-1	14-3-3 Bad inh	eIF4E 4G PPI
COc1cc(/C=N/NC(=O)C(=O)NCc2ccco2)cc(Cl)c1O	22.4	62.4*	-13.8	x	60.0	8.3
Cc1nc(C)c(C(=O)Nc2ncc([N+](=O)[O-])s2)o1	x	69.2*	-21.6	0.0	22.2	14.3
O=C1CN(C(=O)COC(=O)CNS(=O)(=O)/C=C/c2ccccc2)c2ccccc2N1	24.6	7.9	58.4*	-4.0	21.1	-1.0
O=C(Cc1cccs1)Nc1nc2c(ccc3ccccc32)s1	x	10.4	-11.2	-3.0	13.0	5.0
O=C(CNC(=O)c1ccco1)NCC(=O)OCc1ccccc1Br	x	-13.5	-11.7	43.0*	-13.4	6.4
CN1CC(=O)N(CC(=O)N2CCC(Cc3ccccc3)CC2)C1=O	9.1	-5.5	-15.3	0.0	-3.3	2.0
Cc1ccc(-c2nc(CN(C)Cc3ccc4nccnc4c3)c(C)o2)s1	5.3	18.0	-45.8	-4.0	-8.5	0.2
CC(C)(C)c1ccc(C2CC2C(=O)N/N=C\c2cc3ccccc3nc2Cl)cc1 (configuration not stated)	5.3	-6.6	18.3	0.0	84.0*[fluorescence artefact?]	-2.6
Cc1nn(CC(=O)N2c3ccccc3NC(=O)C2(C)C)c(C)c1[N+](=O)[O-]	-2.5	1.9	-21.7	-1.0	-5.4	-3.6
N/N=C/C(=N\Nc1ccc(Cl)cc1)C(=O)c1ccncc1	44.7*	27.6	-25.9	x	9.6	3.7
O=C(NCCc1ccccc1)c1ccc(=O)oc1	x	6.4	-28.2	-2.0	4.7	1.4
Cc1cc(CSc2ccccc2)ccc1NC(=O)c1cccc([N+](=O)[O-])c1	x	-15.9	-15.1	-3.0	4.9	71.6*[fluorescence artefact?]
COc1ccc(Cn2c(=O)cc(N)n(-c3ccccc3C)c2=O)cc1	5.1	-0.2	0.2	x	97.3*	5.8
O=c1c(Cl)c2oc3ccccc3nc-2c2ccccc12	x	62.1*	48.3	9.0	38.1	13.4
CCn1cc(C(=O)NCc2cccs2)c(=O)c2cc(S(=O)(=O)N3CCOCC3)ccc21	13.3	20.0	51.1*	x	11.3	-2.8
Cn1c(-c2ccc(F)cc2)cnc1NCc1cccc(F)c1	x	34.0	13.7	1.0	78.6*	-1.9
CCOCCCNCC(=O)Nc1ccccc1N1CCOCC1	2.4	22.4	42.1	0.0	71.0*	-4.9
O=C(C1=C[C@@H](c2csc3ccccc23)C[C@@H](OCc2ccc(CO)cc2)O1)N1CCN(Cc2ccc3c(c2)OCO3)CC1	5.2	-11.7	97.2*	0.0	-0.9	-0.7
Cc1ccc(NCc2nnc(SC(C)C(=O)N/N=C/c3ccc(C)o3)n2-c2ccccc2)cc1 (configuration not stated)	20.5	-1.5	-68.8	2.0	-7.2	7.9
Cc1ccc2[nH]c3c(c2c1)CCNC3=O	-5.1	6.5	-53.4	-13.0	-1.9	1.0
COc1cc(/C=N/Nc2ccc(C(F)(F)F)cn2)cc(OC)c1O	x	56.8*	-19.0	0.0	-6.5	3.2
Cc1ccccc1N(Cc1nnc2n1CCCCC2)C(=O)Nc1ccccc1	-27.3	22.1	-0.1	0.0	-2.2	-2.8
O=C(N/N=C/c1cccc([N+](=O)[O-])c1)c1cc2c(ccc3ccccc32)o1	x	30.6	81.8*	0.0	68.7	-47.4
Cc1cc(C)n(CC(=O)N/N=C/c2ccc3c(c2)OCO3)n1	x	8.1	-10.9	0.0	-14.8	-4.9
CCc1nc(Nc2ccc3c(c2)OCO3)c2oc3ccccc3c2n1	15.3	35.4	-0.3	0.0	70.1*[fluorescence artefact?]	-1.6
O=C(CCCn1c(=O)[nH]c2cc(Cl)ccc2c1=O)NCCCN1CCCC1=O	-17.7	0.4	-8.2	-2.0	6.0	-7.5

Assay outcomes deposited in PubChem BioAssay by several laboratories.
